Molecules are shown by their SMILES. The source made the active and inactive calls. How the source made its calls: active means hit-call score of the fitted dose curve at least 0.9, where 1 is the maximum; inactive means score below 0.9.

Read-out in the assay: Forkhead box O3 (FOXO3), FOXO3 (gene 2309)
Description: LTEA_HepaRG_FOXO3: Life Technologies and Expression Analysis (LTEA) Assay for Forkhead box O3 (FOXO3) using HepaRG (AID 2283459). The settings on record: mRNA level, 48 h; actives raise or lower the signal. In a few lines: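 qRT-PCR readout of FOXO3 transcript, normalized to three housekeeping genes (ACTB, GAPDH, POLR2A); gain or loss fitted against 0.5% DMSO vehicle. HepaRG cells, 48 h chemical exposure, 8-point half-log series, top 100 uM.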
Regarding `CO/N=C(/C1=NOCCO1)c1ccccc1Oc1ncnc(Oc2ccccc2Cl)c1F`, the compound was classed as inactive. Take `CCCCOCN(C(=O)CCl)c1c(CC)cccc1CC`: the result was inactive. Same read-out and setting: as for `CS(=O)(=O)c1ccc(C(=O)C2C(=O)CCCC2=O)c([N+](=O)[O-])c1`, the entry is “inactive”; as for `O=c1n(Cl)c(=O)n(Cl)c(=O)n1Cl`, “inactive”; as for `CCOP(=O)(OCC)Oc1nc(Cl)c(Cl)cc1Cl`, “inactive”. On the same count and under the same terms, the value for `Cc1cnc(C2=NC(C)(C(C)C)C(=O)N2)c(C(=O)O)c1` (stereo not given) was “inactive”; that for `O=C(O)c1c(Cl)ccc2cc(Cl)cnc12` was “inactive”. Consider `Cc1cc(C)nc(Nc2ccccc2)n1`, for which the outcome was inactive. `Nc1c(Cl)c(Cl)nc(C(=O)O)c1Cl`: the outcome was inactive. The same measure, in the same setting: the value for `OC(c1ccc(Cl)cc1)(c1ccc(Cl)cc1)C(Cl)(Cl)Cl` was “inactive”; that for `CCCCC(O)(Cn1cncn1)c1ccc(Cl)cc1Cl` (stereo not given) was “inactive”; that for `Nc1c(Cl)c(F)nc(OCC(=O)O)c1Cl` was “inactive”. As to `CC1(C)C(C(=O)OC(C#N)c2cccc(Oc3ccccc3)c2)C1(C)C` (stereo not given), the compound was classed as inactive.

`CCOc1cc(C(C)(C)C)ccc1C1COC(c2c(F)cccc2F)=N1` (stereo not given): the call was inactive.

As a reminder, the AC50 is the concentration at which the activity in the assay is half-maximal. Regarding `N#Cc1c[nH]cc1-c1cccc2c1OC(F)(F)O2`, the AC50 is 12.3 µM (active).

For `CCNC(=O)NC(=O)C(C#N)=NOC`, the compound was called inactive. Still for that read-out and setting: as for `COP(=O)(OC)O/C(C)=C/C(=O)N(C)C`, the entry is “inactive”; as for `CCOc1nc(F)cc2nc(S(=O)(=O)Nc3c(Cl)cccc3Cl)nn12`, “inactive”. As for `CNC(=O)N(C)c1nnc(C(C)(C)C)s1`, the compound was classed as inactive. On the same count and under the same terms, the value for `CC(C)N1C(=O)c2ccccc2NS1(=O)=O` was “inactive”; that for `Cc1ccc(N=CN(C)C=Nc2ccc(C)cc2C)c(C)c1` was “inactive”; that for `CS(=O)(=O)c1cc(C(F)(F)F)ccc1C(=O)c1cnoc1C1CC1` was “inactive”. On the same count and under the same terms, as for `C=C(C)CN(CC)c1c([N+](=O)[O-])cc(C(F)(F)F)cc1[N+](=O)[O-]`, the entry is “inactive”; as for `COc1ccc(-c2ccccc2)cc1NNC(=O)OC(C)C`, “inactive”; as for `CN=C=S`, “inactive”.

On to `O=P(O)(O)CCCl`, for which the call was inactive. Turning to `C=CCOC(=O)C(C)(C)OC(=O)c1cc(-n2c(=O)cc(C(F)(F)F)n(C)c2=O)ccc1Cl`, the compound was called inactive. Consider `CC(C)C1(C)N=C(c2ncccc2C(=O)O)NC1=O` (stereo not given), for which the compound was called inactive.

Consider `CC(C)=CC1C(C(=O)OCc2coc(Cc3ccccc3)c2)C1(C)C` (stereo not given), for which the compound was classed as inactive. As for `Cn1c(-c2ccccc2)cc(-c2ccccc2)[n+]1C`, the AC50 was 2.57 µM (active).

For `CSC(=O)c1c(C(F)F)nc(C(F)(F)F)c(C(=O)SC)c1CC(C)C`, the call was inactive. Still for that read-out and setting: the value for `Clc1cccc(C(Cl)(Cl)Cl)n1` was “inactive”; that for `COc1cc(OC)nc(NC(=O)NS(=O)(=O)c2ncccc2OCC(F)(F)F)n1` was “inactive”. On the same count and under the same terms, the value for `COC(=O)NS(=O)(=O)c1ccc(N)cc1` was “inactive”.

Regarding `COC(=O)c1c(C(F)F)nc(C(F)(F)F)c(C2=NCCS2)c1CC(C)C`, the compound was called inactive.
